# Legend:
# [1] = target: Sphingosine kinase 1 (Homo sapiens) (UniProt Q9NYA1); details: at 1 µM;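 note: mean SPHK1 inhibition value reported from the GSK PKIS kinase panel screen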
# [2] = target: T1, Sphingosine kinase 2 (Homo sapiens) (UniProt Q9NRA0); details: at 0.1 µM
# T1 sequence (whole entry): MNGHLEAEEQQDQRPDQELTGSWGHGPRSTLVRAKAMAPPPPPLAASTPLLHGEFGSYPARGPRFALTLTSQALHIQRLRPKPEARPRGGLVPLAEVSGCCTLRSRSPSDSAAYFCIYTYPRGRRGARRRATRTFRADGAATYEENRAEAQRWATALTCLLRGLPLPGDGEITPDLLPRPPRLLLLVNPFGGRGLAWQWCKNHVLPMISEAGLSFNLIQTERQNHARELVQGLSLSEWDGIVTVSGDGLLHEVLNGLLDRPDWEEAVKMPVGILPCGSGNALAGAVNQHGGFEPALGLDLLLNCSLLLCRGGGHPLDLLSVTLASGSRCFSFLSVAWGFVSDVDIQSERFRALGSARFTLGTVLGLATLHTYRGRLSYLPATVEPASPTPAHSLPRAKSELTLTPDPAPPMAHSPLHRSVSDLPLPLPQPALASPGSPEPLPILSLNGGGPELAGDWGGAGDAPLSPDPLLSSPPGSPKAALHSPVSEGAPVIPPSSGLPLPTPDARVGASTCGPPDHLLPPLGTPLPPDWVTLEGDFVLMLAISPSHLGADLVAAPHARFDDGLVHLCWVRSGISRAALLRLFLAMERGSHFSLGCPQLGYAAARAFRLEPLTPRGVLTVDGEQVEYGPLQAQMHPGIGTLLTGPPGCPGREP
# [3] = target: T1, Sphingosine kinase 2 (Homo sapiens); details: at 1 µM
# [4] = target: Casein kinase II subunit alpha (Homo sapiens) (UniProt P68400); details: at 0.1 µM
# [5] = target: Casein kinase II subunit alpha (Homo sapiens) (UniProt P68400); details: at 1 µM
# [6] = target: T2, Inhibitor of nuclear factor kappa-B kinase subunit alpha (Homo sapiens) (UniProt O15111); details: at 0.1 µM
# T2 sequence (whole entry): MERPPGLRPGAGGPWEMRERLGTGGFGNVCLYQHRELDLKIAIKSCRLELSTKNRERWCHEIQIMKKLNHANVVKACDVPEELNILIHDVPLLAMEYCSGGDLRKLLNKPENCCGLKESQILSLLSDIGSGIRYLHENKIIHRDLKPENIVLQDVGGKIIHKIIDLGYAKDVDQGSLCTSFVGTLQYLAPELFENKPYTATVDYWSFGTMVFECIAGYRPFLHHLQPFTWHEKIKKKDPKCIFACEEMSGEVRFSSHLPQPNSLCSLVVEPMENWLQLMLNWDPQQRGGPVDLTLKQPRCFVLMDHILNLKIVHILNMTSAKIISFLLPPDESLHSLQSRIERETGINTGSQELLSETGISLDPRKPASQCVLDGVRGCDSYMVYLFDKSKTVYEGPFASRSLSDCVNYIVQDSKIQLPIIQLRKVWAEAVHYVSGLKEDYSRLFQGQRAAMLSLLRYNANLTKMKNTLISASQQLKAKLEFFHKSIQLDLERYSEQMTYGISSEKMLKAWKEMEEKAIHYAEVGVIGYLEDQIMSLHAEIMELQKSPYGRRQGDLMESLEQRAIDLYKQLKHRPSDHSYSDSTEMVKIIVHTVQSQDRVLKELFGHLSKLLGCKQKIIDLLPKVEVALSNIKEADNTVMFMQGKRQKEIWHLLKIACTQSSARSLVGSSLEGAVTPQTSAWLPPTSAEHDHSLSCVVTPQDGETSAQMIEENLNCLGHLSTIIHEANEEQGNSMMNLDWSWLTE
# [7] = target: T3, Inhibitor of nuclear factor kappa-B kinase subunit beta (Homo sapiens) (UniProt O14920); details: at 0.1 µM
# T3 sequence (whole entry): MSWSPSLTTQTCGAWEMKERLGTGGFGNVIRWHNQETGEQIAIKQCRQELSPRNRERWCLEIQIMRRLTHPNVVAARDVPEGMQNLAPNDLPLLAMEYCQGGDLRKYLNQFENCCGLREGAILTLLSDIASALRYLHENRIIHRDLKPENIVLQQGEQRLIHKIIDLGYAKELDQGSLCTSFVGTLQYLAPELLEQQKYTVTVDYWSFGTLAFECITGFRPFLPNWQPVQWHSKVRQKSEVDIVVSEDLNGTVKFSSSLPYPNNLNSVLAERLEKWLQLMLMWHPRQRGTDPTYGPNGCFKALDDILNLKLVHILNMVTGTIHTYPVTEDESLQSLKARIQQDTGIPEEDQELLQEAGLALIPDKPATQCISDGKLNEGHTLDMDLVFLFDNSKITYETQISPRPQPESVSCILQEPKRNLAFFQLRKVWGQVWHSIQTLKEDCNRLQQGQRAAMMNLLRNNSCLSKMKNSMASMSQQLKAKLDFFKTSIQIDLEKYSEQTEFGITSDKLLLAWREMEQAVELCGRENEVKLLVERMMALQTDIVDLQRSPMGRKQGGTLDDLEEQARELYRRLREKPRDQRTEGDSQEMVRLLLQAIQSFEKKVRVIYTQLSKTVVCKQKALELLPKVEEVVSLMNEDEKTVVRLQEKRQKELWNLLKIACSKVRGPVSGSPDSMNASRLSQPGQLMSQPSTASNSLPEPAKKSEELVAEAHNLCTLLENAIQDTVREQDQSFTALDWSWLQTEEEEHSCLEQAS
# [8] = target: T3, Inhibitor of nuclear factor kappa-B kinase subunit beta (Homo sapiens); details: at 1 µM
# [9] = target: T4, Inhibitor of nuclear factor kappa-B kinase subunit epsilon (Homo sapiens) (UniProt Q14164); details: at 0.1 µM
# T4 sequence (whole entry): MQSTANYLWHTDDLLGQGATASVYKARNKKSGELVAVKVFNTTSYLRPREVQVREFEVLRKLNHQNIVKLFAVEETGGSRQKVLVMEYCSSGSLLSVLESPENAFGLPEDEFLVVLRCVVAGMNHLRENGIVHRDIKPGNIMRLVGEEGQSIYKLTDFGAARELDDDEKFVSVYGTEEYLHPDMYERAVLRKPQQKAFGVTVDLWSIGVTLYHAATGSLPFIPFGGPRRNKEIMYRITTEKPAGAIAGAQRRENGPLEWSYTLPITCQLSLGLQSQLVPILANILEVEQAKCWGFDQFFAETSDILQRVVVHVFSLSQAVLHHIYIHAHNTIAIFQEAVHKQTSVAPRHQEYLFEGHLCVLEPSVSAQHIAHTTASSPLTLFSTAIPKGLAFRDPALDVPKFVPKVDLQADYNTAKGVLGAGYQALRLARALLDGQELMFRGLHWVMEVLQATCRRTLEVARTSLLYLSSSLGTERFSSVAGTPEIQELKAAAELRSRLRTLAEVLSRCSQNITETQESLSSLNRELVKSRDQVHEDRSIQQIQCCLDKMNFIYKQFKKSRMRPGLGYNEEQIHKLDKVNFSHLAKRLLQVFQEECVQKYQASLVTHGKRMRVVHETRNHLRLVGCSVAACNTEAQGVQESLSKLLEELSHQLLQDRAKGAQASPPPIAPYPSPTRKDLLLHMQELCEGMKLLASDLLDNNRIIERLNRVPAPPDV
# [10] = target: T4, Inhibitor of nuclear factor kappa-B kinase subunit epsilon (Homo sapiens); details: at 1 µM
# [11] = target: T5, Serine/threonine-protein kinase Nek1 (Homo sapiens) (UniProt Q96PY6); details: at 0.1 µM
# T5 sequence (whole entry): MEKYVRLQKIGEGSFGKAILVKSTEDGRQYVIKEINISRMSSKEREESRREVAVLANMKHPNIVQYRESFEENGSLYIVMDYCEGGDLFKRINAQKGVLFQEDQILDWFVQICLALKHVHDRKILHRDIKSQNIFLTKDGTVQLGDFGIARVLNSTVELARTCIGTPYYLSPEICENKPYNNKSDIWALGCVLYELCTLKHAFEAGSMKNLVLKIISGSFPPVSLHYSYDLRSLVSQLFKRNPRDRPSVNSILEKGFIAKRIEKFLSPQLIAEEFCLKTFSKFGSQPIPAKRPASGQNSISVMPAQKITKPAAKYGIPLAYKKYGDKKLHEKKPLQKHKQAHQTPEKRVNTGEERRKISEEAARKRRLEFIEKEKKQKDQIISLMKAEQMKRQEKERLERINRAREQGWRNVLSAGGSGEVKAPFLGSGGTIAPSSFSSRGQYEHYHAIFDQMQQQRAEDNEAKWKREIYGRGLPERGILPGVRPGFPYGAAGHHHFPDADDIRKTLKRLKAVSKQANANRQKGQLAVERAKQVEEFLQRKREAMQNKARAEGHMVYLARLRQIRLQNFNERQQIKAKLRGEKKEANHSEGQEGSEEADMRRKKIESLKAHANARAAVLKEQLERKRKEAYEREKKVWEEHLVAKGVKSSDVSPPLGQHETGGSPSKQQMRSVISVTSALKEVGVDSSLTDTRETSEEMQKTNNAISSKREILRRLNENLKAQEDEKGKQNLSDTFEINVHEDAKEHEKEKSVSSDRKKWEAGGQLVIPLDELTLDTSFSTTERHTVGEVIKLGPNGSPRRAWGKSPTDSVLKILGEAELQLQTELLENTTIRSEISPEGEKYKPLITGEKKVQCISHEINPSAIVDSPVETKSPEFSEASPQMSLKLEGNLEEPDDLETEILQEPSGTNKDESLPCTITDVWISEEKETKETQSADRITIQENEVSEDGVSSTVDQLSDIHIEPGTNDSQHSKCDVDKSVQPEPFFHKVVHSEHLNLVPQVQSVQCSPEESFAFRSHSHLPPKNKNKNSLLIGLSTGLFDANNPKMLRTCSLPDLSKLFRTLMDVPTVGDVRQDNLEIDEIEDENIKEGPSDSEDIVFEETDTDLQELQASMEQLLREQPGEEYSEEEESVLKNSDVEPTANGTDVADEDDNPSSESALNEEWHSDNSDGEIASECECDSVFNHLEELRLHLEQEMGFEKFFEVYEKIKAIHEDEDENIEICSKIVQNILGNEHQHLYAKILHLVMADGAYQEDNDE
# [12] = target: T5, Serine/threonine-protein kinase Nek1 (Homo sapiens); details: at 1 µM
# [13] = target: T6, Serine/threonine-protein kinase Nek2 (Homo sapiens) (UniProt P51955); details: at 0.1 µM
# T6 sequence (whole entry): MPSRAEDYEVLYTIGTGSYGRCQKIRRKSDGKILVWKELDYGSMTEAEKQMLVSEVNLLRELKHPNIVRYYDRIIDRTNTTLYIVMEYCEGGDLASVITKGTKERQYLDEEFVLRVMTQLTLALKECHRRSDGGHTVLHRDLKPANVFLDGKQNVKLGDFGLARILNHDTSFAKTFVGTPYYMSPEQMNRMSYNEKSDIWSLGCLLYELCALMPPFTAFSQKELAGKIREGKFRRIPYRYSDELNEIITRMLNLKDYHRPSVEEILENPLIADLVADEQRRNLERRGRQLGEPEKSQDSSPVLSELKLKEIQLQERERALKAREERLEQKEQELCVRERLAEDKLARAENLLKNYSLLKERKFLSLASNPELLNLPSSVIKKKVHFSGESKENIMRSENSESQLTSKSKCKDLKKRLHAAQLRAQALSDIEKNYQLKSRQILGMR
# [14] = target: T6, Serine/threonine-protein kinase Nek2 (Homo sapiens); details: at 1 µM
# [15] = target: Serine/threonine-protein kinase Nek6 (Homo sapiens) (UniProt Q9HC98); details: at 0.1 µM
# [16] = target: Serine/threonine-protein kinase Nek6 (Homo sapiens) (UniProt Q9HC98); details: at 1 µM
# [17] = target: Serine/threonine-protein kinase Nek7 (Homo sapiens) (UniProt Q8TDX7); details: at 0.1 µM
# [18] = target: Serine/threonine-protein kinase Nek7 (Homo sapiens) (UniProt Q8TDX7); details: at 1 µM
# [19] = target: T7, Serine/threonine-protein kinase Nek9 (Homo sapiens) (UniProt Q8TD19); details: at 0.1 µM;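 note: reported value is the mean percent inhibition of NEK9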
# T7 sequence (whole entry): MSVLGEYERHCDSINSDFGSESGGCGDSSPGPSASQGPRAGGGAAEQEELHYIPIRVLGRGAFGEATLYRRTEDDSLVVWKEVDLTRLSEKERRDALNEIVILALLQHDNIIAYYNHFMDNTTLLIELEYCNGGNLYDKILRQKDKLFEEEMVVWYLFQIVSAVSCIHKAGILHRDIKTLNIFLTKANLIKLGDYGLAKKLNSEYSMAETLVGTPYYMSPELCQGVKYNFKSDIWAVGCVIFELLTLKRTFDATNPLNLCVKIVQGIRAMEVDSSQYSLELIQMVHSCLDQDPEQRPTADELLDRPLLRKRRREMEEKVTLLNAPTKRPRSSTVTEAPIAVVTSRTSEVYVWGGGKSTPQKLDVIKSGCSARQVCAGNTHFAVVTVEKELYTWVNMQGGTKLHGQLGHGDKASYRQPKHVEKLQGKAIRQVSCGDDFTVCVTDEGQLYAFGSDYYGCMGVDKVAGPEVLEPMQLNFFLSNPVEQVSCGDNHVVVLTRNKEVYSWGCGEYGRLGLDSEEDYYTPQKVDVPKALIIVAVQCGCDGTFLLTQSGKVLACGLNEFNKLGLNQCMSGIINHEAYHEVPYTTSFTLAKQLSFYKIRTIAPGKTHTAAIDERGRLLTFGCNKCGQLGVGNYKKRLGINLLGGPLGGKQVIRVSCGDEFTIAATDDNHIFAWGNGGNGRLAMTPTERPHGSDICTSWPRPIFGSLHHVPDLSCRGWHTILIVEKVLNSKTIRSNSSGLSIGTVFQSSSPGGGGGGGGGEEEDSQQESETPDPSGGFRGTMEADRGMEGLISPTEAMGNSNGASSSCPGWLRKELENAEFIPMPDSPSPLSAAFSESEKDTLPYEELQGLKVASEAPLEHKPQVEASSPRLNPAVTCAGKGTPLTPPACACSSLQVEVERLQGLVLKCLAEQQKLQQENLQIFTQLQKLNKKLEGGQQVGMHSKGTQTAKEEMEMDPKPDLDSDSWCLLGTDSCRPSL
# [20] = target: T2, Inhibitor of nuclear factor kappa-B kinase subunit alpha (Homo sapiens); details: at 1 µM
# Chain of Serine/threonine-protein kinase Nek7 (Homo sapiens) (Q8TDX7 whole entry, looked up): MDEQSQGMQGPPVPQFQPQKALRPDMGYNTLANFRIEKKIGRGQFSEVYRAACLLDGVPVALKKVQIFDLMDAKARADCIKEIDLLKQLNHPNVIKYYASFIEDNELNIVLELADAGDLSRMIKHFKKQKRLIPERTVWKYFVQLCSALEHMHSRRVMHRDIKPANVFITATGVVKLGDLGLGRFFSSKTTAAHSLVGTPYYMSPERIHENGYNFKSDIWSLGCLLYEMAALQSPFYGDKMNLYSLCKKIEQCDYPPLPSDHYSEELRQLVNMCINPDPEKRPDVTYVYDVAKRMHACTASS
# Chain of Casein kinase II subunit alpha (Homo sapiens) (P68400 whole entry, looked up): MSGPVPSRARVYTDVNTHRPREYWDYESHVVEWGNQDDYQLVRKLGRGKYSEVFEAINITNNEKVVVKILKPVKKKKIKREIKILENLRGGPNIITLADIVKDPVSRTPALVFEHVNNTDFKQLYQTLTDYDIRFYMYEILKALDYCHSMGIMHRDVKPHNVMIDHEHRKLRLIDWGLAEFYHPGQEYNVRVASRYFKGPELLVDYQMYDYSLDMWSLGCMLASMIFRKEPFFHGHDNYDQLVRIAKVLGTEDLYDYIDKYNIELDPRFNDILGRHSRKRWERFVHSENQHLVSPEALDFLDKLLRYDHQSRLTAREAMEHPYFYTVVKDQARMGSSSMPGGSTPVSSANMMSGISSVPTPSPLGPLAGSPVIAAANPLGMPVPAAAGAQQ
# Chain of Serine/threonine-protein kinase Nek6 (Homo sapiens) (Q9HC98 whole entry): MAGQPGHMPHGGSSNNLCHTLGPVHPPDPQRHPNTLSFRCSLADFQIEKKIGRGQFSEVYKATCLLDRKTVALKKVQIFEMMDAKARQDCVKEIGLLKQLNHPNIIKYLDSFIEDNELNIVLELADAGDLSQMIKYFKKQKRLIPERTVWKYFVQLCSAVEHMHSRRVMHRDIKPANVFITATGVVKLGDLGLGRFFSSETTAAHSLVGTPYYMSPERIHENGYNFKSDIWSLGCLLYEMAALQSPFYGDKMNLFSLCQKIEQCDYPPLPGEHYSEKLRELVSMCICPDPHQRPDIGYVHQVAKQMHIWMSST
# Chain of Sphingosine kinase 1 (Homo sapiens) (Q9NYA1 whole entry): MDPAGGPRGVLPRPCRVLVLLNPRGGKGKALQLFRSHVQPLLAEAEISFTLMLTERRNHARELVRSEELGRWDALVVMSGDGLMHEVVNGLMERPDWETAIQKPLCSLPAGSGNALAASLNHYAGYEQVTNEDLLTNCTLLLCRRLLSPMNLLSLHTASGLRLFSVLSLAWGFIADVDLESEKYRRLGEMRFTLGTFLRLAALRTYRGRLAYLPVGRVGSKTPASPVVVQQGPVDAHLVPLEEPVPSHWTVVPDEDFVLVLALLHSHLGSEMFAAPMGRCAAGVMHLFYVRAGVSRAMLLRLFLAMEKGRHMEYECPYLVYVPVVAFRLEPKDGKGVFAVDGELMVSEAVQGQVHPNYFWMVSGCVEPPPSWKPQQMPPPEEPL
SMILES,inhibition [1] [%],inhibition [2] [%],inhibition [3] [%],inhibition [4] [%],inhibition [5] [%],inhibition [6] [%],inhibition [7] [%],inhibition [8] [%],inhibition [9] [%],inhibition [10] [%],inhibition [11] [%],inhibition [12] [%],inhibition [13] [%],inhibition [14] [%],inhibition [15] [%],inhibition [16] [%],inhibition [17] [%],inhibition [18] [%],inhibition [19] [%],inhibition [20] [%]
CN(c1ccc(NC(=O)Nc2c(Cl)cccc2Cl)cc1)c1ccnc(Nc2cccc(CS(C)(=O)=O)c2)n1,-2.39,0.77,-0.82,2.18,6.66,-7.42,3.11,2.65,6.91,8.6,1.38,1.93,0.12,1.07,0.64,1.86,1.01,1.59,-4.22,–
CCc1cccc(CC)c1/C=C/c1cncc(C(=O)NC)c1,-1.72,0.98,1.95,-0.28,-1.26,-2.82,4.86,2.91,1.34,3.78,1.27,1.92,3.4,3.05,0.31,0.68,2.82,2.39,8.92,-5.51
